“And” between values parts separate entries of the source, which are not always exact repeats. Identical values can stand only once. Among all 5,500 compounds or so, about 2,000 (36%) were called active. Another 18% or so got no clear call; they are omitted. No stated cut-off is given here; in the data, active means normalized growth mostly below about 0.91 (no sharp cut-off); inconclusive means no clear call, values can overlap the other calls; inactive means mostly above about 0.92. The list shows a part of the results.
Test: chemical genetic growth profiling, strain panel (AID 1159580);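 further: tested at 20 µM; growth read once vehicle control cultures reached saturation at 30 °C; 1 = growth at the plate median or of vehicle wells; lower values mean less growth of the strain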
Settings: S. cerevisiae deletion strains, growth OD

Measured: normalized growth

COC1=CC(=O)C[C@@H](C)[C@]12Oc1c(Cl)c(OC)cc(OC)c1C2=O
inactive: locus YAL013W, strain DEP1, hits give low values 1.02 | locus YAL021C, strain ccr4, hits give low values 1.01 | locus YAL026C, strain drs2, hits give low values 0.989 | locus YAL030W, strain snc1, hits give low values 0.988 | locus YBL061C, strain skt5, hits give low values 0.972 | locus YBR009C, strain hhf1, hits give low values 0.937 | locus YBR021W, strain FUR4, hits give low values 1 | locus YBR023C, strain chs3, hits give low values 0.978 | locus YBR171W, strain sec66, hits give low values 0.961 | locus YBR229C, strain ROT2, hits give low values 0.954 | locus YBR231C, strain swc5, hits give low values 1 | locus YBR279W, strain paf1, hits give low values 0.987 | locus YCL011C, strain gbp2, hits give low values 0.963 | locus YCL016C, strain dcc1, hits give low values 0.958 | locus YCL029C, strain bik1, hits give low values 0.987 | locus YCL061C, strain MRC1, hits give low values 1 | locus YCL069W, strain vba3, hits give low values 0.979 | locus YCR088W, strain abp1, hits give low values 0.979 | locus YDL005C, strain med2, hits give low values 0.996 | locus YDL035C, strain GPR1, hits give low values 0.95 | locus YDL040C, strain nat1, hits give low values 0.995 | locus YDL074C, strain BRE1, hits give low values 1.02 | locus YDL101C, strain DUN1, hits give low values 1 | locus YDL134C, strain PPH21, hits give low values 0.97 | locus YDL185W, strain tfp1, hits give low values 0.972 | locus YDL192W, strain arf1, hits give low values 0.988 | locus YDR001C, strain nth1, hits give low values 0.982 | locus YDR069C, strain doa4, hits give low values 0.991 | locus YDR101C, strain arx1, hits give low values 0.992 | locus YDR137W, strain rgp1, hits give low values 0.954 | locus YDR150W, strain NUM1, hits give low values 0.996 | locus YDR159W, strain sac3, hits give low values 1.02 | locus YDR162C, strain NBP2, hits give low values 0.932 | locus YDR195W, strain ref2 1.03 | locus YDR297W, strain sur2, hits give low values 1 | locus YDR318W, strain mcm21, hits give low values 0.988 | locus YDR334W, strain swr1, hits give low values 0.993 | locus YDR335W, strain msn5, hits give low values 0.986 | locus YDR388W, hits give low values 1 | locus YDR392W, strain spt3, hits give low values 0.907 | locus YDR502C, strain sam2, hits give low values 0.999 | locus YEL003W, strain gim4, hits give low values 0.986 | locus YEL037C, strain rad23, hits give low values 0.984 | locus YEL061C, strain CIN8 (second series), hits give low values 0.977 | locus YEL061C, strain CIN8, hits give low values 0.996 | locus YER015W, strain faa2, hits give low values 0.971 | locus YER016W, strain bim1, hits give low values 0.971 | locus YER110C, hits give low values 0.989 | locus YER111C, strain swi4, hits give low values 0.979 | locus YER155C, strain BEM2 (second series), hits give low values 1.01 | locus YER155C, strain BEM2, hits give low values 1.01 | locus YER167W, strain BCK2, hits give low values 0.981 | locus YFR010W, strain ubp6, hits give low values 0.987 | locus YGL078C, strain dbp3, hits give low values 0.987 | locus YGL086W, strain mad1, hits give low values 0.994 | locus YGL167C, strain pmr1, hits give low values 0.97 | locus YGL173C, strain kem1, hits give low values 0.984 | locus YGL227W, strain vid30, hits give low values 0.978 | locus YGL240W, strain doc1, hits give low values 1.01 | locus YGL248W, strain PDE1, hits give low values 1.01 | locus YGL253W, strain hxk2, hits give low values 0.994 | locus YGR078C, strain PAC10, hits give low values 1.01 | locus YGR135W, strain pre9, hits give low values 1.01 | locus YGR229C, strain SMI1, hits give low values 0.978 | locus YGR252W, strain gcn5, hits give low values 0.992 | locus YHR013C, strain ard1, hits give low values 0.975 | locus YHR027C, strain rpn1, hits give low values 0.975 | locus YHR030C, strain SLT2, hits give low values 0.988 and 1.01 | locus YHR079C, strain IRE1 (second series), hits give low values 0.995 | locus YHR079C, strain IRE1, hits give low values 1.01 | locus YHR094C, strain hxt1, hits give low values 0.988 | locus YHR129C, strain ARP1, hits give low values 0.996 | locus YHR142W, strain chs7, hits give low values 0.934 | locus YHR200W, strain rpn10, hits give low values 0.983 | locus YIL066C, strain RNR3, hits give low values 0.937 | locus YIL073C, strain SPO22, hits give low values 0.997 | locus YIL125W, strain kgd1, hits give low values 0.986 | locus YIR030C, strain dcg1, hits give low values 1.01 | locus YJL092W, strain hpr5, hits give low values 0.987 | locus YJL095W, strain BCK1 (second series), hits give low values 0.977 | locus YJL095W, strain BCK1, hits give low values 1.06 and 1.01 | locus YJL115W, strain asf1, hits give low values 0.981 | locus YJL129C, strain trk1, hits give low values 0.964 | locus YJL134W, strain LCB3, hits give low values 0.987 | locus YJL154C, strain vps35, hits give low values 0.983 | locus YJL164C, strain tpk1, hits give low values 0.964 | locus YJL166W, strain qcr8, hits give low values 1 | locus YJL168C, strain set2, hits give low values 0.989 | locus YJL187C, strain SWE1 (second series), hits give low values 1.03 | locus YJL187C, strain SWE1, hits give low values 0.983 | locus YJR043C, strain POL32, hits give low values 0.964 | locus YJR066W, strain TOR1, hits give low values 0.969

Source: PubChem BioAssay AID1159580 (chemical genetic matrix, 2015)
